# Laboratory results published in PubChem BioAssay (EPA / NIEHS).
# Inconclusive results are not listed. The source made the active and inactive calls. The calls were made as follows, unless noted: active = hit-call score of the fitted dose curve at least 0.9, where 1 is the maximum; inconclusive = response in the unintended direction; inactive = score below 0.9.
# Experiments:
# PGR (gene 5241) [1] = molecular target: PGR (gene 5241) (UniProt P06401); assay: TOX21_PR_LUC_Followup_Antagonist: Tox21 HEK293 Progesterone Receptor (PR) Antagonism Luciferase Follow-Up Assay (AID 2283938);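 also: curve fitted upward as signal gain over DMSO baseline despite antagonist label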
# Chain of PGR (gene 5241) (P06401 whole entry, looked up): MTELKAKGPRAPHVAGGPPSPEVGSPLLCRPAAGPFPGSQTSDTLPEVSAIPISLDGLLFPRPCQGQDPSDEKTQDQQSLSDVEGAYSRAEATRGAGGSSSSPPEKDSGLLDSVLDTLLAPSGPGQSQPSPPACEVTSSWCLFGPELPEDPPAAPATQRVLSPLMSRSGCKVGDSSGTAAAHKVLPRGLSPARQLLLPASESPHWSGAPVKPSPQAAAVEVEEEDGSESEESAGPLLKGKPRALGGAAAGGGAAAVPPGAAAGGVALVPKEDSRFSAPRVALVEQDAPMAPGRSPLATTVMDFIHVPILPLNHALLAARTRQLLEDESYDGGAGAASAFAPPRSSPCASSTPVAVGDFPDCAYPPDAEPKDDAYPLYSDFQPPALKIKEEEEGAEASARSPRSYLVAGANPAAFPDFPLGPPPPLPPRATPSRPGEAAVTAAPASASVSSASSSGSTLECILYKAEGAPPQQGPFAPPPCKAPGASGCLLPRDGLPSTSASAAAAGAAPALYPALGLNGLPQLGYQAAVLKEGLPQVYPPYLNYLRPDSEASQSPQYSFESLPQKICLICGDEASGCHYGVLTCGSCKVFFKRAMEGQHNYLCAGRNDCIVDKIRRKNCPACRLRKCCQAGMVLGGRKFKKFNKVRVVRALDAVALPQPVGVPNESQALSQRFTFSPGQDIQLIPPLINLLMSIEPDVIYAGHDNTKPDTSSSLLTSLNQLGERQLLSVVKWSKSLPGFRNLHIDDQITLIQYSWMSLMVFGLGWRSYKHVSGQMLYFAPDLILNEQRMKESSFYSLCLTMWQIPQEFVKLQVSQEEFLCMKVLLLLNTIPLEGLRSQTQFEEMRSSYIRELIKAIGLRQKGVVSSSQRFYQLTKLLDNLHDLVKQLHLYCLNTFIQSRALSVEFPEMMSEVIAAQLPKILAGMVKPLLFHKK
# Outline: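 Luminescence from ONE-Glo reagent, measured after 30 min at room temperature, served as readout. Cells (HEK293 carrying PR-A-luc) had been treated 16 h at 37C with DMSO-dissolved compounds. Activity was fitted against DMSO controls.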
# [2] = TOX21_PR_LUC_Followup_Antagonist_viability: Viability Assessment in the Tox21 HEK293 Progesterone Receptor (PR) Antagonism Luciferase Follow-Up Assay (AID 2283940)
# Outline: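 Viability counter-readout: cellular ATP measured by luciferase luminescence after 16 h compound exposure at 37C of HEK293-PR-A-luc cells, which had been cultured in charcoal-stripped serum and seeded 5 h beforehand.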
# [3] = TOX21_PR_LUC_Followup_Agonist_viability: Viability Assessment in the Tox21 HEK293 Progesterone Receptor (PR) Agonism Luciferase Follow-Up Assay (AID 2283941);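 also: loss of signal means cytotoxicity so actives lower viability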
# Outline: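 Cytotoxicity counter-readout in the PR-A luciferase reporter line HEK293, with 16 h compound exposure at 37C after cells were cultured in charcoal-stripped serum. Cellular ATP quantified by CellTiter-Glo luminescence.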
# [4] = TOX21_PR_BLA_Followup_Antagonist_viability: Viability Assessment in the Tox21 HEK293 Progesterone Receptor (PR) Antagonism Beta-lactamase Follow-Up Assay (AID 2283936);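 also: cells exposed to compound with R5020 agonist for 16 h; hits lower the luminescence signal meaning cytotoxicity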
# Outline: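 PR-UAS-bla HEK293T cells in medium with 2% charcoal-stripped FBS were treated with compounds plus R5020 for 16 hr at 37C. After the beta-lactamase read, CellTiter-Glo was added to the same wells and luminescence read after 30 min at room temperature.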
# [5] = molecular target: Thyroid hormone receptor alpha (Rattus norvegicus) + Thyroid hormone receptor beta (Rattus norvegicus) (UniProt P18113+P63059); assay: TOX21_TR_LUC_GH3_Agonist_Followup: Tox21 GH3 Thyroid Hormone Receptor Agonism Luciferase Follow-Up Assay (AID 2283939)
# Chain of Thyroid hormone receptor alpha (Rattus norvegicus) + Thyroid hormone receptor beta (Rattus norvegicus) (P63059 whole entry, looked up): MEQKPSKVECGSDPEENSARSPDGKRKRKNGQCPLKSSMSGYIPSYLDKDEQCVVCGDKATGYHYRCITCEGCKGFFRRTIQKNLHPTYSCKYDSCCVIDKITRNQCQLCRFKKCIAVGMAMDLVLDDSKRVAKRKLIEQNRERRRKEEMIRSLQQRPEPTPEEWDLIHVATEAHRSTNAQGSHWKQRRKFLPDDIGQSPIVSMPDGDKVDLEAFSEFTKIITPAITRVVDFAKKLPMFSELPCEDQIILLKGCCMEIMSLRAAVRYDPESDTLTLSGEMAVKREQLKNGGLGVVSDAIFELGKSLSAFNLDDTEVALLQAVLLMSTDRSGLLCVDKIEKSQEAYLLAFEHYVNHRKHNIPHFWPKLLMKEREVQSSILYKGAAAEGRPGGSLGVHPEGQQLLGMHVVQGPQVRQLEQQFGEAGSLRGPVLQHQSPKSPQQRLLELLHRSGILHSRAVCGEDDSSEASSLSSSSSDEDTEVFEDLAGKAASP
# Chain of Thyroid hormone receptor alpha (Rattus norvegicus) + Thyroid hormone receptor beta (Rattus norvegicus) (P18113 whole entry, looked up): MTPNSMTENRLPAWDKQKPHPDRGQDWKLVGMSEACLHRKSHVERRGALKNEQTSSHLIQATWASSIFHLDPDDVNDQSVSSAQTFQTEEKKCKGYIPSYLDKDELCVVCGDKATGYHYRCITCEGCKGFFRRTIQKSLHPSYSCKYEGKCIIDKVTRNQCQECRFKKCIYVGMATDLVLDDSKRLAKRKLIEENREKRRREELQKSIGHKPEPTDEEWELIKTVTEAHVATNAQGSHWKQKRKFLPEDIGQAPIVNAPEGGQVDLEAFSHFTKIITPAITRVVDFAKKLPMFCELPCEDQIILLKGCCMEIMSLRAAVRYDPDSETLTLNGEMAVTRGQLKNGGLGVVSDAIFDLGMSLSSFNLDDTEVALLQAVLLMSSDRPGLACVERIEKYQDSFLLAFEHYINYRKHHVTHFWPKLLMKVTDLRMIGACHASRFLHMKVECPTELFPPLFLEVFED
# Outline: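 Agonist-mode confirmatory run: 15 concentrations (5 nM to 92 uM final) on GH3 rat pituitary cells, 24 h at 37C/5% CO2, T3 as positive control. Luminescence read with ONE-Glo after 30 min.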
# THRA (gene 7067) = THRA (gene 7067) (UniProt P10827); assay: TOX21_TRA_COA_Agonist_Followup_ratio: Tox21 Thyroid Hormone Receptor alpha Agonism through Coactivator Recruitment Follow-Up Assay, Ratio (AID 2283948; active = hit-call score of the fitted dose curve at least 0.9, where 1 is the maximum; inactive = score below 0.9)
# Chain of THRA (gene 7067) (P10827 whole entry, looked up): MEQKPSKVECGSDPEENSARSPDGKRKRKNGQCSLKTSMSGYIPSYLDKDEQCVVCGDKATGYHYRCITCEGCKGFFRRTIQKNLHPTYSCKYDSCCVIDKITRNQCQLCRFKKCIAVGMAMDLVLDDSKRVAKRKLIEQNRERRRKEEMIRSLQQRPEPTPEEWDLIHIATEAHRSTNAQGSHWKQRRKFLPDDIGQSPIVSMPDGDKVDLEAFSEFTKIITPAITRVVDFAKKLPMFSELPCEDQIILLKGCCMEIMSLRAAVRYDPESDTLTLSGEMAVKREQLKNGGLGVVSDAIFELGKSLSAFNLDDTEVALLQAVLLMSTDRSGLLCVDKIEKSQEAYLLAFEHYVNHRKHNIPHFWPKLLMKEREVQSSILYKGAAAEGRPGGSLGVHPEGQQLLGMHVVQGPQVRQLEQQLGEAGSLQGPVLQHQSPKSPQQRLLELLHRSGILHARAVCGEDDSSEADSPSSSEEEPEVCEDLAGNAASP
# From the text: (§1) TOX21_TRa_COA_Agonist_Followup is a secondary assay for specificity for the TOX21_TR_GH3_LUC_Agonist assay. The LanthaScreen TR-FRET TR coactivator assay kits were used to determine TR activity in a cell-free functional assay. A time-resolved fluorescence resonance energy transfer (TR-FRET) signal was indicative of coactivator (SRC-2) recruitment.TOX21_TRA_COA_Agonist_Followup_ratio is assay component calculated in the TOX21_TRA_COA_Agonist_Followup assay. The TR-FRET ratio of acceptor emission (ch2) to donor emission (ch1) is indicative of the resonance energy transfer to the fluorescein tag on the coactivator peptide following recruitment to the receptor.Data from the assay component TOX21_TRA_COA_Agonist_Followup_ratio was analyzed into 1 assay endpoint. This assay endpoint, TOX21_TRA_COA_Agonist_Followup_ratio, was analyzed in the positive analysis fitting direction relative to DMSO as the negative control and baseline of activity. Using a type of inducible reporter, gain-of-signal activity can be used to understand changes in the reporter gene as they relate to the gene THRA. Furthermore, this assay endpoint can be referred to as a primary readout, because this assay has produced multiple assay endpoints and this ratio serves a reporter gene function to understand target activity. To generalize the intended target to other relatable targets, this assay endpoint is annotated to the nuclear receptor intended target family, where the subfamily is non-steroidal.
# (§2) Cell Media Required: Growth (90% DMEM/F-12, 10% Fetal Bovine Calf Serum, 100U/ml Penicillin, 100 ug/ml Streptomycin), Assay (10ng/mL sodium selenite, 10 ug/mL humanapo-transferrin, 10 uM ethanolamine, 10 ug/mL insulin, 500 ug/mL bovine serum albumin (BSA))Assay Protocol: 4 uL mixture of the receptor LBDs expressed as glutathione S-transferase (GST) fusion proteins (2.5 nM for TRa and 5.0 nM for TRb) and BSA (0.10%; Sigma-Aldrich) were incubated with 23 nL of control or test compound. A time-resolved fluorescence resonance energy transfer(TR-FRET) signal was indicative of coactivator recruitment using a 2 uL mixture of fluoresce in-labeled SRC-2 peptide (200 nM) and terbium-labeled anti-GST antibody (2nM), which transferred resonance energy to the fluorescein tag on the coactivator peptide following recruitment to the receptor. Fluorescence emission ratios (520:495 nm) were collected by an Envision plate reader (excitation at 340 nm and emissions at 495 and 520 nm), and the measured values were normalized to 0% activity using DMSO-only wells and 100 activity using T3 control wells.
# [6] = TOX21_TRB_BLA_Agonist_Followup_viability: Viability Assessment in the Tox21 Thyroid Hormone Receptor beta Agonism Beta-lactamase (BLA) Follow-Up Assay (AID 2283956)
# Outline: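 Viability was read as CellTiter-Glo luminescence in the same wells as the TRb-bla agonist read-out. HEK293T GAL4-TRb LBD cells were treated for 18 h (37C, 5% CO2) at 11 concentrations in triplicate. Fits were bidirectional versus DMSO baseline.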
# THRB (gene 7068) [7] = molecular target: THRB (gene 7068) (UniProt P10828); assay: TOX21_TRB_COA_Agonist_Followup_ratio: Tox21 Thyroid Hormone Receptor beta Agonism through Coactivator Recruitment Follow-Up Assay, Ratio (AID 2283963; active = hit-call score of the fitted dose curve at least 0.9, where 1 is the maximum; inactive = score below 0.9)
# Chain of THRB (gene 7068) (P10828 whole entry, looked up, the tested form may be a part): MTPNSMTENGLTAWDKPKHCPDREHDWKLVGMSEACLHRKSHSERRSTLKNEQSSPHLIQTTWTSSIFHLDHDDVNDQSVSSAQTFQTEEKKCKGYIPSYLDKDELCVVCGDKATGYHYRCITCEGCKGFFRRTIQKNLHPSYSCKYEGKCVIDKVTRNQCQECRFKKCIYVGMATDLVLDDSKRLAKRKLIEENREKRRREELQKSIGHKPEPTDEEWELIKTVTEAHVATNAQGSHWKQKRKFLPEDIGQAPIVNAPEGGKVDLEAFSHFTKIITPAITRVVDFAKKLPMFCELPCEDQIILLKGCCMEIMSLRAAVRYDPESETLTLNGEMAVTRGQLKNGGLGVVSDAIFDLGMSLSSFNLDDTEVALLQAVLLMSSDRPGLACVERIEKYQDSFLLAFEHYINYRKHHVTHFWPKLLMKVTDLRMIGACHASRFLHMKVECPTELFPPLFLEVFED
# From the text: as §1, with “TOX21_TRb_COA_Agonist_Followup” for “TOX21_TRa_COA_Agonist_Followup”, “recruitment.TOX21_TRB_COA_Agonist_Followup_ratio” for “recruitment.TOX21_TRA_COA_Agonist_Followup_ratio”, “TOX21_TRB_COA_Agonist_Followup” for “TOX21_TRA_COA_Agonist_Followup”, “[…]” for “TOX21_TRA_COA_Agonist_Followup_ratio”, “[…],” for “TOX21_TRA_COA_Agonist_Followup_ratio,”, “THRB.” for “THRA.”
# as §2
# THRB (gene 7068) [8] = molecular target: THRB (gene 7068) (UniProt P10828); assay: TOX21_TRB_BLA_Agonist_Followup_ratio: Tox21 Thyroid Hormone Receptor beta Agonism Beta-lactamase (BLA) Follow-Up Assay, Ratio (AID 2283954)
# From the text: The GeneBLAzer TRb-UAS-bla HEK293T assay kit for human TRb (ThermoFisherScientific Catalog No. K1684) was used as a secondary assay for specificity (TRb-bla). This assay contained the ligand-binding domain (LBD) of the human TRb fused to the DNA-binding domain of GAL4 stably integrated in the GeneBLAzer UAS-bla HEK293Tcell line. The reporter gene, b-lactamase, is under the transcriptional control of a UAS that binds the GAL4 DNA-binding domain. A cell viability assay was run in parallel for these cells as well using the CellTiter-Glo viability assay kit.TOX21_TRB_BLA_Agonist_Followup_ratio is an assay readout measuring reporter gene via receptor activity and designed using inducible reporter (beta lactamase induction) detected with GAL4 b-lactamase reporter gene. The signal is derived from the ratio of cleaved (ch2) to uncleaved (ch1) reporter gene substrate used as the measure of target activity.Data from the assay component TOX21_TRB_BLA_Agonist_Followup_ratio was analyzed into 1 assay endpoint. This assay endpoint, TOX21_TRB_BLA_Agonist_Followup_ratio, was analyzed in the positive analysis fitting direction relative to DMSO as the negative control and baseline of activity. Using a type of inducible reporter, gain-of-signal activity can be used to understand changes in the reporter gene as they relate to the gene THRB. Furthermore, this assay endpoint can be referred to as a primary readout, because this assay has produced multiple assay endpoints and this ratio serves a reporter gene function to understand target activity. To generalize the intended target to other relatable targets, this assay endpoint is annotated to the nuclear receptor intended target family, where subfamily is non-steroidal.
# After 5-h incubation at 37C/5% CO2 for cell attachment to the well bottom, 23nL of follow-up compounds dissolved in DMSO, 11 concentrations in triplicate, and the positive control (T3; agonist format) were transferred to the assay plates using a Pintool station. […] After 2-h incubation at room temperature, the fluorescence intensity was measured using an Envision plate reader. Data were expressed as the ratio of 460:530nm. The cytotoxicity of the compounds was measured in the same plates by adding 4 uL of CellTiter-Glo reagent to each well and incubating the plates at room temperature for 30 min. The luminescence intensity was measured using a ViewLux plate reader.For the luciferase reporter gene assay, 5 uL/well (agonist format) and 4 uL/well (antagonist format) ONE-Glo reagent (Promega Corporation) was added using an FRD and after 30-min incubation at room temperature, the luminescence intensity was measured using a ViewLux plate reader. Data were expressed as relative fluorescence units (cell viability assay) and relative luminescence units (luciferase reporter assay).
# PGR (gene 5241) [9] = molecular target: PGR (gene 5241) (UniProt P06401); assay: TOX21_PR_LUC_Followup_Agonist: Tox21 HEK293 Progesterone Receptor (PR) Agonism Luciferase Follow-Up Assay (AID 2283937; active = hit-call score of the fitted dose curve at least 0.9, where 1 is the maximum; inactive = score below 0.9)
# From the text: TOX21_PR_LUC_Followup is a secondary assay for specificity for the TOX21_PR_BLA_Agonist assay. To differentiate true PR agonists from cytotoxic substances, this follow up assay is multiplexed with a cell viability assay.TOX21_PR_LUC_Followup_Agonist is one of one assay component(s) measured or calculated from the TOX21_PR_LUC_Followup assay. It is designed to make measurements of luciferase induction, a form of inducible reporter, as detected with bioluminescence signals by CellTiter-Glo Luciferase-coupled ATP quantitation technologyData from the assay component TOX21_PR_LUC_Followup_Agonist was analyzed into 1 assay endpoint. This assay endpoint, TOX21_PR_LUC_Followup_Agonist, was analyzed in the positive analysis fitting direction relative to DMSO as the negative control and baseline of activity. Using a type of inducible reporter, gain-of-signal activity can be used to understand changes in the reporter gene as they relate to the gene NR3C3. Furthermore, this assay endpoint can be referred to as a primary readout, because the performed assay has only produced 1 assay endpoint. To generalize the intended target to other relatable targets, this assay endpoint is annotated to the nuclear receptor target family, where the subfamily is steroidal.
# Quality Control Precautions: Maintain cells below 85-90% confluence in culture medium. For assay purpose, the cells should be cultured in assay medium with 10% charcoal stripped FBS for 5 days with alternate day medium changed to fresh medium. […] Then 4 uL of ONE-Glo reagent (Promega, Madison, WI) was added to each plate using a BioRAPTR Flying Reagent Dispenser (FRD) workstation (Beckman Coulter, Indianapolis, IN, USA) and luminescence was quantified on a ViewLux (PerkinElmer, Shelton, CT) plate reader after 30 min incubation at room temperature.
smiles,measurement,setting,value
CCOP(=S)(OCC)Oc1ccc(Cl)cc1Cl,outcome,PGR (gene 5241) [1],inactive
same,outcome,[2],inactive
same,outcome,[3],inactive
O=S(=O)(Oc1ccc(Cl)cc1)c1ccc(Cl)cc1,outcome,[4],inactive
same,outcome,PGR (gene 5241) [1],inactive
same,outcome,[3],inactive
CC1(C)COP(Oc2ccccc2)OC1,outcome,[5],inactive
same,outcome,THRA (gene 7067),inactive
same,outcome,[6],inactive
same,outcome,THRB (gene 7068) [7],inactive
CC(C)(C1CCC(O)CC1)C1CCC(O)CC1 (centres undefined),outcome,PGR (gene 5241) [1],inactive
same,outcome,[2],inactive
same,outcome,[3],inactive
c1csc(-c2ccc(-c3cccs3)s2)c1,outcome,[5],inactive
same,outcome,THRA (gene 7067),inactive
same,outcome,THRB (gene 7068) [8],inactive
same,outcome,[6],inactive
same,outcome,THRB (gene 7068) [7],inactive
O=S(=O)(c1ccc(Cl)cc1)c1cc(Cl)c(Cl)cc1Cl,outcome,[4],inactive
same,AC50,PGR (gene 5241) [1],61 µM (active)
O=C(Cl)OCCOCCOC(=O)Cl,outcome,[5],inactive
same,outcome,THRA (gene 7067),inactive
same,outcome,THRB (gene 7068) [8],inactive
same,outcome,[6],inactive
same,outcome,THRB (gene 7068) [7],inactive
OC(c1ccc(Cl)cc1)(c1ccc(Cl)cc1)c1cccnc1,outcome,[4],inactive
same,outcome,PGR (gene 5241) [9],inactive
same,AC50,PGR (gene 5241) [1],62.2 µM (active)
same,outcome,[2],inactive
same,outcome,[3],inactive
C=CC(=O)[O][Sn]([CH2]CCC)([CH2]CCC)[CH2]CCC,outcome,THRA (gene 7067),inactive
same,outcome,THRB (gene 7068) [8],inactive
same,outcome,[6],inactive
same,outcome,THRB (gene 7068) [7],inactive
CN(C)c1ccc(N=O)cc1,outcome,THRA (gene 7067),inactive
same,outcome,[6],inactive
same,outcome,THRB (gene 7068) [7],inactive
CCCSP(=S)(OCC)Oc1ccc(Cl)cc1Cl (centres undefined),outcome,[4],inactive
same,AC50,PGR (gene 5241) [1],24.3 µM (active)
O=[N+]([O-])c1ccc(Nc2ccccc2)cc1,outcome,[4],inactive
same,AC50,PGR (gene 5241) [1],12.8 µM (active)
same,outcome,[2],inactive
same,outcome,[3],inactive
CCC[CH2][Sn]([CH2]CCC)([CH2]CCC)[CH2]CCC,outcome,THRA (gene 7067),inactive
same,outcome,THRB (gene 7068) [8],inactive
same,outcome,[6],inactive
same,outcome,THRB (gene 7068) [7],inactive
Cc1ccccc1OP(=O)(Oc1ccccc1C)Oc1ccccc1C,outcome,[4],inactive
same,outcome,PGR (gene 5241) [9],inactive
same,outcome,PGR (gene 5241) [1],inactive
same,outcome,[2],inactive
same,outcome,[3],inactive
CC(O)(CS(=O)(=O)c1ccc(F)cc1)C(=O)Nc1ccc(C#N)c(C(F)(F)F)c1 (centres undefined),AC50,PGR (gene 5241) [1],6.97 µM (active)
CC(C)CC(C)(c1ccc(O)cc1)c1ccc(O)cc1,outcome,[4],inactive
same,outcome,PGR (gene 5241) [9],inactive
same,AC50,PGR (gene 5241) [1],12.2 µM (active)
same,outcome,[2],inactive
same,outcome,[3],inactive
CCCSP(=S)(OCC)Oc1ccc(SC)cc1 (centres undefined),outcome,[4],inactive
same,outcome,PGR (gene 5241) [1],inactive
Nc1ccc(-c2ccccc2)cc1,outcome,[4],inactive
same,outcome,PGR (gene 5241) [1],inactive
same,outcome,[2],inactive
same,outcome,[3],inactive
